{"source": "PubChem BioAssay AID1566", "about": "(Sanford-Burnham Center for Chemical Genomics, 2009)", "note": "The campaign covered roughly 290,000 compounds. About 1,800 (0.62%) were called active. This is one part of a sample in which actives are shown more often than they occur. No stated cut-off is given here; in the data, active means inhibition above about 50%; inactive means the rest.", "data": [{"experiment": "NOD2 signaling inhibitors, cell-based, luminescence, uHTS, HEK293 (AID 1566)", "settings": "HEK293 NOD2/NF-kB luciferase reporter, at 4 µM, stronger effect = higher value", "values": [{"smiles": "CCc1nnc(NC(=O)c2ccc(S(=O)(=O)N3CCc4ccccc4C3)cc2)s1", "inhibition": "25.4% (inactive)"}, {"smiles": "CCN(CC)c1ccc(/C=N/NC(=O)CNC(=O)C2COc3ccccc3O2)c(O)c1", "note": "(stereo unspecified)", "inhibition": "69.1% (active)"}, {"smiles": "Cc1sc2ncnc(NC3CCN(Cc4ccccc4)CC3)c2c1C", "inhibition": "36.9% (inactive)"}, {"smiles": "COc1ccc(CCN=C(N)Nc2nc(C)cc(C)n2)cc1", "inhibition": "8.4% (inactive)"}, {"smiles": "Cc1ccc(S(=O)(=O)Cc2ccc(C(=O)N3CCN(c4cccc(C)c4C)CC3)o2)cc1", "inhibition": "13.8% (inactive)"}, {"smiles": "O=C(COc1ccc(Cl)cc1Cl)Nc1ccccc1NS(=O)(=O)c1cccs1", "inhibition": "25.1% (inactive)"}, {"smiles": "Cc1ccccc1C(=O)N1CCN(c2ccc(NC(=O)c3ccc4c(c3)OCO4)cc2)CC1", "inhibition": "-42.4% (inactive)"}, {"smiles": "O=C(c1ccc(S(=O)(=O)Cc2ccccc2F)c([N+](=O)[O-])c1)N1CCCCCC1", "inhibition": "22.6% (inactive)"}, {"smiles": "CN(C)C1(CNC(=O)C2CCN(S(=O)(=O)c3cc(Cl)ccc3Cl)CC2)CCCCC1", "inhibition": "-8.8% (inactive)"}, {"smiles": "COc1ccccc1N1C(=O)c2ccc(C(=O)Nc3ccccc3O)cc2C1=O", "inhibition": "-3.6% (inactive)"}, {"smiles": "Cc1cc(NC(=O)CSc2nnnn2C)n(-c2ccccc2)n1", "inhibition": "6.4% (inactive)"}, {"smiles": "Cc1ccc(C(=O)Nc2ccc(CC(=O)O)cc2)o1", "inhibition": "7.5% (inactive)"}, {"smiles": "NS(=O)(=O)c1ccc(CCNC(=O)c2ccc3ccccc3n2)cc1", "inhibition": "-17.8% (inactive)"}, {"smiles": "O=C(NC1CCCc2c1cnn2-c1ccccc1F)c1ccccn1", "note": "(stereo unspecified)", "inhibition": "-49.8% (inactive)"}, {"smiles": "C/C(=N/NC(=O)CN1CCN(Cc2ccccc2Cl)CC1)c1cccs1", "inhibition": "20% (inactive)"}, {"smiles": "Cc1nc(N2CCN(c3ccccn3)CC2)c2c(C)c(C(=O)Nc3ccc(F)cc3Cl)sc2n1", "inhibition": "33.8% (inactive)"}, {"smiles": "O=C(CSc1ccc(-c2ccc(Cl)cc2)nn1)N1CCCc2ccccc21", "inhibition": "-10.9% (inactive)"}, {"smiles": "O=S(=O)(Nc1ccc(N2CCOCC2)cc1)c1ccc(F)cc1F", "inhibition": "-1.9% (inactive)"}, {"smiles": "CCCn1ncc(CN2CCC(Oc3ccc(C(=O)N4CCCC4)cc3)CC2)c1C", "inhibition": "-37.8% (inactive)"}, {"smiles": "COc1ccc(-c2nc3ccccc3n2Cc2ccccc2)cc1", "inhibition": "-2.8% (inactive)"}, {"smiles": "COc1cc2ncnc(NCc3ccco3)c2cc1OC", "inhibition": "-78.1% (inactive)"}, {"smiles": "O=C(NC1CCCN(CCc2ccccc2)C1)c1c(F)cccc1F", "note": "(stereo unspecified)", "inhibition": "4.3% (inactive)"}, {"smiles": "CCOC(=O)c1cccc(NC(=O)COC)c1", "inhibition": "4.6% (inactive)"}, {"smiles": "N#Cc1cc(-c2ccccc2)nc(Oc2ccccc2)n1", "inhibition": "10.8% (inactive)"}, {"smiles": "COc1ccc(Cc2nc3ccc(C(=O)NCCn4cccn4)cc3o2)cc1", "inhibition": "-0.5% (inactive)"}, {"smiles": "CCOC(=O)CC1C(=O)NCCN1c1nc2c(C)cccn2c(=O)c1/C=C1\\SC(=S)N(CC(C)C)C1=O", "note": "(stereo unspecified)", "inhibition": "51.8% (active)"}, {"smiles": "COc1ccc(NC(=O)CSc2nc3nc(-c4cccs4)cc(C(F)(F)F)c3c(=O)[nH]2)c(OC)c1", "inhibition": "22.2% (inactive)"}, {"smiles": "CCc1ccc(N(C(=O)Cn2nnc(-c3ccccc3)n2)C(C(=O)NC2CCCCC2)c2ccccn2)cc1", "note": "(stereo unspecified)", "inhibition": "5.5% (inactive)"}, {"smiles": "O=C(Nc1nc2ccc(F)cc2s1)c1ccccn1", "inhibition": "82.1% (active)"}, {"smiles": "CCCC(=O)NC(c1ccc(C)cc1)c1ccc2cccnc2c1O", "note": "(stereo unspecified)", "inhibition": "13% (inactive)"}, {"smiles": "O=C(c1ccco1)N1CCCC(c2nc3c(nnn3Cc3c(Cl)cccc3Cl)c(=O)[nH]2)C1", "note": "(stereo unspecified)", "inhibition": "-43.2% (inactive)"}, {"smiles": "Cc1oc(-c2ccc(Cl)cc2)nc1CN1CCCN(C(=O)c2ccco2)CC1", "inhibition": "18.6% (inactive)"}, {"smiles": "CCOC(=O)c1sc2nc(C)nc(NCc3ccc(Cl)cc3)c2c1C", "inhibition": "51.3% (active)"}, {"smiles": "O=C(Nc1ccc(N2CCOCC2)cc1)Nc1cnsn1", "inhibition": "-3.9% (inactive)"}, {"smiles": "CCOc1ccc(N=C2SC(C(=O)Nc3ccccc3C#N)C(N)=C2C(=O)Nc2ccc(Cl)cc2)cc1", "note": "(stereo unspecified)", "inhibition": "13.4% (inactive)"}, {"smiles": "CCOC(=O)c1c(C)n(C)c2ccc(OCC(O)CN3CCN(C)CC3)cc12", "note": "(stereo unspecified)", "inhibition": "-0.5% (inactive)"}, {"smiles": "O=C(/C=C\\Nc1ccccn1)c1ccccc1", "inhibition": "-121% (inactive)"}, {"smiles": "O=C(NC(=S)Nc1nc2c(s1)CCCC2)c1ccccc1", "inhibition": "-7.3% (inactive)"}, {"smiles": "COc1cc(CN2CCC(Cc3ccccc3)CC2)cc([N+](=O)[O-])c1O", "inhibition": "-1.9% (inactive)"}, {"smiles": "CN1/C(=C\\C=C(/C#N)C(=O)Nc2ccc(Cl)cc2)C(C)(C)c2ccccc21", "inhibition": "50.6% (active)"}, {"smiles": "COc1ccc(-c2cc(-c3ccc(Cl)cc3)c(C#N)c(SCC(=O)O)n2)cc1", "inhibition": "62.5% (active)"}, {"smiles": "O=C(NCCn1ccc2ccccc21)c1ccc(S(=O)(=O)N2CCCCC2)cc1", "inhibition": "-4.3% (inactive)"}, {"smiles": "CCN1C(=O)/C(=C/c2ccc(OCc3ccc(C(=O)O)cc3)c(Cl)c2)NC1=S", "inhibition": "57.5% (active)"}, {"smiles": "Cc1noc(C)c1CSCC(=O)OCC(=O)NC1CCCCC1", "inhibition": "1.1% (inactive)"}, {"smiles": "O=C(NCCc1cccc(Cl)c1)c1ccc(OC2CCN(Cc3ccccn3)CC2)cc1", "inhibition": "53.1% (active)"}, {"smiles": "COc1cc(/C=C2\\CC/C(=C\\c3cc(OC)c(OC)c(OC)c3)C2=O)cc(OC)c1OC", "inhibition": "-18.8% (inactive)"}, {"smiles": "COc1ccc(-c2nn(C)c(=O)c3ccccc23)cc1NC(=O)COc1ccccc1", "inhibition": "31.2% (inactive)"}, {"smiles": "Cc1nn(-c2cc(N3CCCCC3)ccc2[N+](=O)[O-])c(=O)c2ccccc12", "inhibition": "-6.2% (inactive)"}, {"smiles": "COc1ccc(NC(=O)C23CC4CC(C2)CC(n2cnc(Br)n2)(C4)C3)cc1OC", "inhibition": "-17.8% (inactive)"}, {"smiles": "COC(C[C@H]1O[C@H]1[C@H](O)[C@H](C)OCc1ccccc1)OC", "inhibition": "9.8% (inactive)"}, {"smiles": "COc1ccc(Nc2nc3ccccc3nc2NS(=O)(=O)c2cccs2)cc1", "inhibition": "37.8% (inactive)"}, {"smiles": "Cc1ccc(OC(=O)COc2ccccc2C)c(-n2nc3ccccc3n2)c1", "inhibition": "3% (inactive)"}, {"smiles": "COc1ccccc1C(=O)N1CCN(c2cccc(Cl)c2)CC1", "inhibition": "3.1% (inactive)"}, {"smiles": "CC1CCCCN1C(=O)c1ccc(C(=O)N2CCCCC2C)cc1", "note": "(stereo unspecified)", "inhibition": "5% (inactive)"}, {"smiles": "O=C(OCc1nc2ccccc2s1)c1cc2ccccc2oc1=O", "inhibition": "-0.9% (inactive)"}, {"smiles": "Cc1ccc2[nH]cc(/C=C/c3cc[n+](C)cc3)c2c1", "inhibition": "48% (inactive)"}, {"smiles": "Cc1ccc(NC(=O)C2CCN(S(=O)(=O)c3ccc4c(c3)NC(=O)C(C)S4)CC2)cc1C", "note": "(stereo unspecified)", "inhibition": "16.5% (inactive)"}, {"smiles": "COc1ccc(-c2cnc(N)nc2-c2ccc(OCc3ccccc3)cc2O)cc1", "inhibition": "-4.2% (inactive)"}, {"smiles": "C=CCn1c(-c2cc3cccc(OC)c3o2)n[nH]c1=S", "inhibition": "-1.5% (inactive)"}, {"smiles": "CCc1nnc(NC(=O)CSc2nc(C)cc(C)c2C#N)s1", "inhibition": "-111% (inactive)"}, {"smiles": "CSc1ccc(C(=O)C2CCCN(C(=O)CCc3cnn(C)c3)C2)cc1", "note": "(stereo unspecified)", "inhibition": "11% (inactive)"}, {"smiles": "COc1ccc(Cl)cc1NC(=O)COc1ccc(S(=O)(=O)N2CCOCC2)cc1C", "inhibition": "11.3% (inactive)"}, {"smiles": "CC(C)CCOc1cccc(OCC(=O)Nc2ccncc2)c1", "inhibition": "60% (active)"}, {"smiles": "NS(=O)(=O)c1ccc(NC(=O)COC(=O)CCc2ccc(S(=O)(=O)N3CCOCC3)cc2)cc1", "inhibition": "-3% (inactive)"}, {"smiles": "CCCN1C2CCCC1CC(NC(=O)C1CCCCC1)C2", "note": "(stereo unspecified)", "inhibition": "-3.5% (inactive)"}, {"smiles": "CN(C)S(=O)(=O)c1ccc(Nc2nc(C3CC3)nc3c2nnn3Cc2ccccc2Cl)cc1", "inhibition": "58.7% (active)"}, {"smiles": "Cc1cccc(NC2=NCC(=O)N2CCc2ccccc2)c1", "inhibition": "-0.2% (inactive)"}, {"smiles": "Cc1ccccc1CSc1nc2ccccc2c(=O)[nH]1", "inhibition": "-3.5% (inactive)"}, {"smiles": "Cc1cc(-n2c(C)cc(C(=O)CSc3nc4ccccc4c(=O)n3Cc3ccco3)c2C)no1", "inhibition": "18.1% (inactive)"}, {"smiles": "O=C(Nc1ccc2c(c1)OCO2)C1CCN(Cc2cc3c(cc2O)OCO3)CC1", "inhibition": "1.5% (inactive)"}, {"smiles": "CC1CCc2sc3ncnc(N4CCN(C)CC4)c3c2C1", "note": "(stereo unspecified)", "inhibition": "12.6% (inactive)"}, {"smiles": "O=C1/C(=C/c2cccnc2)CC/C1=C\\c1cccnc1", "inhibition": "1.3% (inactive)"}, {"smiles": "CCN(CC)S(=O)(=O)c1cccc(C(=O)N[C@@H](C)c2nc3ccccc3[nH]2)c1", "inhibition": "11.7% (inactive)"}, {"smiles": "COc1ccc(C(CC(=O)N2CCCC2)C(C)C)cc1", "note": "(stereo unspecified)", "inhibition": "-6.1% (inactive)"}, {"smiles": "Cc1cccc(C)c1NC(=S)NCc1ccncc1", "inhibition": "7.5% (inactive)"}, {"smiles": "CC1Cc2ccccc2N1c1ncnc2nc[nH]c12", "note": "(stereo unspecified)", "inhibition": "1.3% (inactive)"}, {"smiles": "O=C(COc1ccccc1)Nc1nc(-c2ccc(S(=O)(=O)N3CCOCC3)cc2)cs1", "inhibition": "25.3% (inactive)"}, {"smiles": "Cc1ccc(C2/C(=C(/O)c3cnn(-c4ccccc4)c3C)C(=O)C(=O)N2CCN2CCOCC2)o1", "note": "(stereo unspecified)", "inhibition": "-58.4% (inactive)"}, {"smiles": "CCOC(=O)c1c(C)[nH]c(C)c1C(=O)CSc1nc2ccccc2c(=O)n1-c1ccc(C)cc1", "inhibition": "-12.1% (inactive)"}, {"smiles": "CCCc1nnc(NC(=O)CCC(=O)N2CCN(Cc3ccc(F)cc3)CC2)s1", "inhibition": "-3.9% (inactive)"}, {"smiles": "Cc1ccc(C(=O)NC(=S)NNS(=O)(=O)c2ccc(C)cc2)cc1", "inhibition": "7.8% (inactive)"}, {"smiles": "Cc1cc(=O)n2nc(N3CCC(C(=O)N4CCN(c5ccccc5)CC4)CC3)sc2n1", "inhibition": "-8.2% (inactive)"}, {"smiles": "CCCCCCCC(=O)N/N=C/c1ccc([N+](=O)[O-])o1", "inhibition": "16.9% (inactive)"}, {"smiles": "Cc1ccccc1OCC(=O)Nc1ccc(C(=O)Nc2ccccc2C(=O)O)cc1", "inhibition": "33.3% (inactive)"}, {"smiles": "Cc1c(O)nc(SCC(=O)Nc2cccc(C(F)(F)F)c2)n(-c2ccccc2)c1=O", "inhibition": "-0.1% (inactive)"}, {"smiles": "COCCn1c(C)cc(C2=NNC(=Nc3ccc(Cl)cc3Cl)SC2)c1C", "inhibition": "8.7% (inactive)"}, {"smiles": "CCc1n(CC(O)COCC2CC=CCC2)c2ccccc2[n+]1C", "note": "(stereo unspecified)", "inhibition": "55.3% (active)"}, {"smiles": "CCCCNC(=O)c1cn(CC)c2ccc(S(=O)(=O)N3CCCCCC3)cc2c1=O", "inhibition": "-6.4% (inactive)"}, {"smiles": "CCCc1cc(C(=O)Nc2ccc(C(=O)c3ccccc3)cc2)n(C)n1", "inhibition": "54.7% (active)"}, {"smiles": "Cc1occc1C(=O)n1nnc2ccccc21", "inhibition": "7.3% (inactive)"}, {"smiles": "CCN1CCN(c2ncnc3sc(C)c(-c4ccccc4)c23)CC1", "inhibition": "35.6% (inactive)"}, {"smiles": "Oc1c(Br)cc(Br)cc1CNc1nccs1", "inhibition": "57% (active)"}, {"smiles": "OCCN1CCN(Cc2cc(Cl)c3cccnc3c2O)CC1", "inhibition": "-47.1% (inactive)"}, {"smiles": "CNc1nc2cc([N+](=O)[O-])c([N+](=O)[O-])cc2nc1NC", "inhibition": "18.9% (inactive)"}, {"smiles": "Cc1ccc(S(=O)(=O)Nc2ccccc2C(N)=O)cc1", "inhibition": "0.2% (inactive)"}, {"smiles": "CC1Cc2ccccc2N1S(=O)(=O)c1cccc(C(=O)OCC(=O)NC2CCS(=O)(=O)C2)c1", "note": "(stereo unspecified)", "inhibition": "-8.8% (inactive)"}]}]}
